Measurements: PMC6212790, “How bacterial xenogeneic silencer rok distinguishes foreign from self DNA in its resident genome”
Over roughly 33,000 sequences, “e-score” has its median near -0.038; the highest 2% begin near 0.33. The sample holds the highest values, similar sequences and a random draw of the others, so the mix is not that of the screen.

Each sequence was assayed against T1, GST-Rok-C97-191 (Bacillus subtilis subsp. subtilis str. …, UniProt O34857 97-191) (assay: protein binding microarray; Rok is a gene silencer of Bacillus subtilis; high values mean tight binding). Settings: protein: recombinant; tags: GST (pTH5325, pDEST15-Magic modified); dsDNA, one strand shown.
T1 sequence: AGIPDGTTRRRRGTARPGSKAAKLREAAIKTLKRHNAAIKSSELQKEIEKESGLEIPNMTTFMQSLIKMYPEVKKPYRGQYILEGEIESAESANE
How it was run: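 Each has a 25-mer constant primer and a 35-mer variable part from a de Bruijn sequence of order 10, covering every non-palindromic 8-mer at least 32 times (palindromic 16). Preference for each 8-mer is given as a rank-based, unitless enrichment score (E-score). Its range runs from 0.5 (most favored) to −0.5 (most disfavored).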
AACTGGAC gave a binding signal of -0.0284 E-score.
Sequence CATACTAC has a binding signal of 0.284 E-score.
With GTAGATTA the binding signal was 0.344 E-score.
Work on ACACTACT yielded a binding signal of 0.18 E-score.
GAAAGTGC showed a binding signal of -0.0315 E-score.
AATTTAGT was tested, and the binding signal was 0.165 E-score.
ATATTAAA showed a binding signal of 0.385 E-score.
For ATAGTTAC, the binding signal was 0.254 E-score.
AAACCTTC showed a binding signal of 0.0022 E-score.
For AATTACTC, the binding signal was 0.255 E-score.
CCATCTAC showed a binding signal of 0.213 E-score.
CCTATTAC was tested, and the binding signal was 0.247 E-score.
In the case of AAATAATA, the binding signal was 0.317 E-score.
Work on AATAGTCG yielded a binding signal of -0.0896 E-score.
Work on ACAGGCGT yielded a binding signal of -0.077 E-score.
Work on GCAAACTA yielded a binding signal of 0.385 E-score.
AAGGTTGG was tested, and the binding signal was -0.0102 E-score.
In the case of AAATTATT, the binding signal was 0.296 E-score.
For ATATATTA, the binding signal was 0.447 E-score.
CTGCTATA was tested, and the binding signal was 0.039 E-score.
Work on ATAGATTA yielded a binding signal of 0.331 E-score.
CACGTATA was tested, and the binding signal was 0.228 E-score.
CTGTCCAA showed a binding signal of -0.154 E-score.
For ATACATAA, the binding signal was 0.273 E-score.
Work on ATACTGTG yielded a binding signal of -0.082 E-score.
ACCTGTGC showed a binding signal of -0.159 E-score.
For AGAAATAG, the binding signal was 0.326 E-score.
Sequence AAGGTAGA has a binding signal of 0.246 E-score.
ACTATTAG was tested, and the binding signal was 0.263 E-score.
With GTTCAACA the binding signal was 0.0437 E-score.
Work on GGTAGAAA yielded a binding signal of 0.465 E-score.
Work on CACTACCG yielded a binding signal of 0.065 E-score.
In the case of CATCCCTA, the binding signal was -0.0266 E-score.
Work on CACTACGA yielded a binding signal of 0.123 E-score.
In the case of GCGAATAC, the binding signal was 0.0221 E-score.
ATTGATAC was tested, and the binding signal was 0.22 E-score.
TATACAAA gave a binding signal of 0.347 E-score.
Work on CGTGTAAC yielded a binding signal of 0.0552 E-score.
CCTTCTCC gave a binding signal of -0.165 E-score.
ATTTCTGG was tested, and the binding signal was 0.0299 E-score.
Work on AATATGTC yielded a binding signal of 0.135 E-score.
In the case of CTTTACTC, the binding signal was -0.199 E-score.
Work on AGCGCAAG yielded a binding signal of -0.0906 E-score.
Sequence ATGCTATA has a binding signal of 0.35 E-score.
CGGCACTC was tested, and the binding signal was -0.0669 E-score.
CACAATGA was tested, and the binding signal was 0.00707 E-score.
CTGTAGAA was tested, and the binding signal was 0.258 E-score.
For AGTCCTCC, the binding signal was -0.0852 E-score.
For CTAGGCAC, the binding signal was -0.149 E-score.
AGTAACTA gave a binding signal of 0.436 E-score.
GTAATTTA showed a binding signal of 0.353 E-score.
ACCTCGAT was tested, and the binding signal was 0.113 E-score.
ATCTACCC was tested, and the binding signal was 0.22 E-score.
For GGATACTA, the binding signal was 0.167 E-score.
TATAGTCA gave a binding signal of 0.119 E-score.
GTAGCTGA was tested, and the binding signal was 0.279 E-score.
ATTGCGCC was tested, and the binding signal was -0.134 E-score.
Sequence ATAGTTCC has a binding signal of 0.143 E-score.
AGATTCGA was tested, and the binding signal was 0.104 E-score.
CTTATATA was tested, and the binding signal was 0.321 E-score.
Work on ACAAACTC yielded a binding signal of 0.00994 E-score.
In the case of TCTGTCAA, the binding signal was -0.116 E-score.
CAGTACTA gave a binding signal of 0.264 E-score.
Work on GTCTATCA yielded a binding signal of -0.0797 E-score.
AGCAATTC gave a binding signal of 0.115 E-score.
For CTAATTAA, the binding signal was 0.275 E-score.
CGTCCTTA gave a binding signal of 0.175 E-score.
With GGTAGTAA the binding signal was 0.396 E-score.
Work on AAATGTAA yielded a binding signal of 0.349 E-score.
For CCGTTGGA, the binding signal was -0.177 E-score.
For GTAACTGA, the binding signal was 0.203 E-score.
ATGGCGCA gave a binding signal of -0.0193 E-score.
Work on AATAGATA yielded a binding signal of 0.32 E-score.
With CTACTATA the binding signal was 0.371 E-score.
AACTATTG was tested, and the binding signal was 0.291 E-score.
Sequence CCTAATTA has a binding signal of 0.28 E-score.
Sequence CCAGTTCG has a binding signal of -0.177 E-score.
With TAGCACTA the binding signal was 0.191 E-score.
Sequence AGATGTAG has a binding signal of 0.331 E-score.
In the case of CTATCTAA, the binding signal was 0.282 E-score.
With AGGTTAGG the binding signal was -0.139 E-score.
Work on ACTGCCCT yielded a binding signal of -0.164 E-score.
Sequence ACAGTAGT has a binding signal of 0.258 E-score.
Sequence CACAGAGG has a binding signal of -0.0801 E-score.
For AAATTACT, the binding signal was 0.358 E-score.
With ATCTTAGG the binding signal was -0.016 E-score.
In the case of ACGACCGT, the binding signal was 0.00992 E-score.
Work on TAGATATA yielded a binding signal of 0.359 E-score.
Work on GCAATTTA yielded a binding signal of 0.257 E-score.
With AAATTTGT the binding signal was 0.33 E-score.
In the case of CGGTCGCA, the binding signal was -0.0742 E-score.
Work on CCCACTAC yielded a binding signal of 0.0131 E-score.
ACTCTACT showed a binding signal of 0.273 E-score.
In the case of GTTAGATA, the binding signal was 0.321 E-score.
With CGCAACCG the binding signal was 0.0123 E-score.
CCACTATA gave a binding signal of 0.219 E-score.
In the case of ACTTTCTC, the binding signal was 0.0481 E-score.
CACTAGCA was tested, and the binding signal was -0.154 E-score.
GGGAAATA showed a binding signal of 0.229 E-score.
AGCCGTTA gave a binding signal of 0.0336 E-score.
With CGCGATTA the binding signal was 0.0183 E-score.
Sequence CACTAGTA has a binding signal of 0.253 E-score.
GGTATTTA was tested, and the binding signal was 0.342 E-score.
CGACGACC gave a binding signal of -0.148 E-score.
In the case of AATATATT, the binding signal was 0.417 E-score.
AGATAGTG gave a binding signal of 0.174 E-score.
CCTACTTC gave a binding signal of 0.0914 E-score.
GAAATTAC was tested, and the binding signal was 0.359 E-score.
Work on ATACTAAA yielded a binding signal of 0.39 E-score.
TACAACTA showed a binding signal of 0.338 E-score.
ATTAGGAA was tested, and the binding signal was -0.056 E-score.
AAATACCA gave a binding signal of 0.286 E-score.
Work on ATAATGTA yielded a binding signal of 0.405 E-score.
With ACTAAAAT the binding signal was 0.397 E-score.
With GTACCAGA the binding signal was 0.0231 E-score.
CAGGTCTC was tested, and the binding signal was -0.144 E-score.
For CTTTCTAA, the binding signal was 0.1 E-score.
Work on CCACATAC yielded a binding signal of 0.16 E-score.
CATTGGTA was tested, and the binding signal was 0.279 E-score.
With AATCTACA the binding signal was 0.365 E-score.
CAGTATAA was tested, and the binding signal was 0.213 E-score.
ATATCTAG gave a binding signal of 0.284 E-score.
In the case of AAGAGAGA, the binding signal was -0.188 E-score.
Sequence GATCCAAC has a binding signal of -0.164 E-score.
For ATGTAGTC, the binding signal was 0.156 E-score.
With GCCCTGTA the binding signal was -0.192 E-score.
AAGATACA showed a binding signal of 0.151 E-score.
CGAGTGCG showed a binding signal of -0.0584 E-score.
In the case of GGGCATAC, the binding signal was -0.0596 E-score.
AAGCCTCA gave a binding signal of -0.158 E-score.
Sequence ACAAACTG has a binding signal of 0.0787 E-score.
Sequence CACCTCGC has a binding signal of -0.148 E-score.
Sequence GATAGCGA has a binding signal of 0.0913 E-score.
GCAGATAC gave a binding signal of -0.00726 E-score.
Sequence AATACTAG has a binding signal of 0.34 E-score.
For CATAGTAA, the binding signal was 0.272 E-score.
For AACATACA, the binding signal was 0.343 E-score.
AGTAGGTG gave a binding signal of 0.127 E-score.
ATATATTG showed a binding signal of 0.419 E-score.
GTCCAATA was tested, and the binding signal was 0.0328 E-score.
For CTCGCATC, the binding signal was -0.126 E-score.
TCATCTAA was tested, and the binding signal was -0.0045 E-score.
GTAAATAC was tested, and the binding signal was 0.336 E-score.
With GAATAGAA the binding signal was 0.209 E-score.
For TCTAATAA, the binding signal was 0.105 E-score.
AGAAGACA gave a binding signal of 0.059 E-score.
Sequence ACATATAG has a binding signal of 0.206 E-score.
Sequence CATTGTGA has a binding signal of -0.101 E-score.
AAGTACTC was tested, and the binding signal was 0.146 E-score.
For AATGTACC, the binding signal was 0.373 E-score.
Sequence TAGTCGCA has a binding signal of 0.00372 E-score.
CTTATACA showed a binding signal of 0.263 E-score.
Sequence ATATATAA has a binding signal of 0.449 E-score.
With GGATAGTA the binding signal was 0.142 E-score.
AGATATAG was tested, and the binding signal was 0.188 E-score.
For TCCTAAAA, the binding signal was 0.103 E-score.
In the case of AGTATCTC, the binding signal was 0.185 E-score.
In the case of CAAGGGCC, the binding signal was -0.186 E-score.
GACTAGGA was tested, and the binding signal was -0.0139 E-score.
Work on ATTATGTA yielded a binding signal of 0.354 E-score.
Sequence GTAGCTAA has a binding signal of 0.346 E-score.
In the case of CGGGACTA, the binding signal was 0.0767 E-score.
AGCCATAA gave a binding signal of 0.127 E-score.
Work on AACTAGCC yielded a binding signal of 0.107 E-score.
CTAATGTA gave a binding signal of 0.185 E-score.
AGCTCGTC showed a binding signal of -0.149 E-score.
GATGAAGC gave a binding signal of 0.0229 E-score.
Sequence GTACCATA has a binding signal of 0.362 E-score.
TCCCTAAA was tested, and the binding signal was -0.186 E-score.
CTCGCAAA showed a binding signal of 0.0435 E-score.
CGTACAAA was tested, and the binding signal was 0.236 E-score.
GAATGGTA showed a binding signal of 0.39 E-score.
